Laboratory results taken from ChEMBL document CHEMBL3988442, “University of Dundee, Small-Polar-MMV Screening Library” (2021).
In all, about 66,000 compounds went through this assay and about 960 (1.5%) showed an effect of 50% or more. The list comes from a sample in which strong results are over-represented; it also holds similar structures and randomly drawn compounds.

Test system: Trypanosoma brucei
Experiment: Trypanosoma brucei 72 hour study
Assay type: functional, organism-based
Design: scale not given: in the data most compounds retested in dose-response had high values

Compound: CC(C)C(=O)N1CCC(n2nc(-c3ccco3)ccc2=O)CC1
- Percent Effect (30.3 µM, […]): -15.18%

Compound: CC(=O)NC1CCN(c2cc(C3CCNCC3)ccn2)CC1.Cl.Cl
- Percent Effect (30.3 µM, […]): -5.403%

Compound: O=C(CN1CC(c2nc(Cc3ccccc3)no2)C1)NCC1CCCO1.O=C(O)C(=O)O (centres undefined)
- Percent Effect (30.3 µM, […]): 6.981%

Compound: Cc1ccc(CN(Cc2cccnc2)C2CC(C)(C)NC(C)(C)C2)s1.O=C(O)CC(O)(CC(=O)O)C(=O)O
- Percent Effect (30.3 µM, […]): 78.89%

Compound: Cc1nnc(N2CC[C@@H](OCC3CC3)[C@@H](Cc3ccccc3)C2)s1.O=C(O)C(F)(F)F
- Percent Effect (30.3 µM, […]): 100.5%

Compound: O=C(O)C(F)(F)F.O=C(c1ncccn1)N1C[C@H]2CCC[C@@]2(COCc2ccncc2)C1
- Percent Effect (30 µM, 30.03 µM): 14.62%

Compound: O=C(c1csc2nc(-c3ccc(Cl)cc3)cn12)N1CCCC(CO)C1 (centres undefined)
- Percent Effect (30 µM, 30.03 µM): -27.9%

Compound: Cc1cc(F)ccc1S(=O)(=O)NCC(O)c1cccn1C (centres undefined)
- Percent Effect (30.3 µM, […]): 2.147%

Compound: Cc1ccc(C)c(CSc2nnc(C(N)C(C)C)o2)c1.Cl (centres undefined)
- Percent Effect (30 µM, 30.03 µM): -51.12%

Compound: CCC(=O)NCC(c1ccc(SC)cc1)N1CCc2sccc2C1 (centres undefined)
- Percent Effect (30.3 µM, […]): -2.044%

Compound: O=C(Cc1ccsc1)NCC1OCCc2cn(CC3CC3)nc21 (centres undefined)
- Percent Effect (30 µM, 30.03 µM): 10.27%

Compound: Cc1cc(C2CCCN(CCCS(=O)(=O)c3ccccc3)C2)n[nH]1 (centres undefined)
- Percent Effect (30 µM, 30.03 µM): -28.48%

Compound: O=C(CN1CCCC(c2ccn[nH]2)C1)Nc1nncs1 (centres undefined)
- Percent Effect (30.3 µM, […]): 7.116%

Compound: Cc1cc(C2CCCN(CCS(=O)(=O)c3ccccc3)C2)n[nH]1 (centres undefined)
- Percent Effect (30.3 µM, […]): -11.09%
- Percent Effect (10 mM, 10 mM as filed; unlikely as a test dose): -44.58%

Compound: O=C(CN1CCCC(c2ccn[nH]2)C1)Nc1nc2c(s1)CCCC2 (centres undefined)
- Percent Effect (30.3 µM, […]): 99.87%

Compound: Cc1cc(C2CCCN(CC(=O)Nc3nc4c(s3)CCC4)C2)n[nH]1 (centres undefined)
- Percent Effect (30.3 µM, […]): 99.45%

Compound: O=C(CN1CCCC(c2ccn[nH]2)C1)N1CCCc2ccccc21 (centres undefined)
- Percent Effect (30 µM, 30.03 µM): -60.51%

Compound: Cc1cc(C2CCCN(CCNS(=O)(=O)c3ccccc3)C2)n[nH]1 (centres undefined)
- Percent Effect (30.3 µM, […]): 50.6%
- Percent Effect (10 mM, 10 mM as filed; unlikely as a test dose): -10.85%

Compound: Cc1cc(C2CCCN(CC(=O)N3CCCc4ccccc43)C2)n[nH]1 (centres undefined)
- Percent Effect (30 µM, 30.03 µM): 1.182%

Compound: O=C(O)c1cccc(CN2CCCC(c3ccn[nH]3)C2)c1 (centres undefined)
- Percent Effect (30.3 µM, […]): -0.7278%

Compound: O=C(CN1CCCC(c2ccn[nH]2)C1)Nc1nc2c(s1)CCC2 (centres undefined)
- Percent Effect (30.3 µM, […]): 99.68%

Compound: Cc1cc(C2CCCN(CC(=O)N3CCc4ccccc43)C2)n[nH]1 (centres undefined)
- Percent Effect (30 µM, 30.03 µM): -0.2301%

Compound: Cc1nnc(NC(=O)CN2CCCC(c3ccn[nH]3)C2)s1 (centres undefined)
- Percent Effect (30.3 µM, […]): -16.15%

Compound: CC(C)N1CCC2(CCNCC2)C1=O.Cl
- Percent Effect (30.3 µM, […]): -13.71%

Compound: Cc1cccc(CN2C(=O)CCC23CCN(c2ncc(F)cn2)CC3)n1.O=C(O)C(F)(F)F
- Percent Effect (30.3 µM, […]): 6.517%

Compound: O=C(Nc1cnccn1)[C@H]1CO[C@H]2CCN(c3ncc(F)cn3)C[C@H]2C1.O=C(O)C(F)(F)F
- Percent Effect (30.3 µM, […]): -3.537%

Compound: Cc1cccc(CN2C(=O)CCC23CCN(c2ccccn2)CC3)n1.O=C(O)C(F)(F)F.O=C(O)C(F)(F)F
- Percent Effect (30.3 µM, […]): -36.28%

Compound: COc1ccccc1C(=O)NCCC(=O)Nc1c(C)nn(C)c1C
- Percent Effect (30 µM, 30.03 µM): -36.41%

Compound: CCC(C)C(=O)Nc1ccc2oc(=O)n(CCN(C)C)c2c1 (centres undefined)
- Percent Effect (30 µM, 30.03 µM): -15.08%

Compound: Cc1cn2c(n1)C(CNCc1ccc(C)s1)CCC2 (centres undefined)
- Percent Effect (30.3 µM, […]): -3.779%

Compound: Cc1cn2c(n1)C(CNCC1=Cc3cc(Cl)ccc3OC1)CCC2 (centres undefined)
- Percent Effect (30.3 µM, […]): 99.66%

Compound: Cc1cn2c(n1)C(CNCC1=Cc3ccccc3OC1)CCC2 (centres undefined)
- Percent Effect (30.3 µM, […]): 49.61%

Compound: O=C(Cc1cccc(F)c1)N1CCc2ncnc(NC3CCC3)c2CC1
- Percent Effect (30.3 µM, […]): -72.72%

Compound: CN(C)C(=O)N1CCC2(CC1)CCN(c1ncccn1)C2.O=C(O)C(F)(F)F
- Percent Effect (30.3 µM, […]): -41.17%

Compound: Cc1ncsc1-c1nnc(C2CCN(Cc3ccc(Cl)cc3)CC2)o1
- Percent Effect (30.3 µM, […]): 0.5336%

Compound: Cc1ncsc1-c1nnc(C2CCN(Cc3ccc(F)cc3)CC2)o1
- Percent Effect (30.3 µM, […]): -21.24%

Compound: Cc1ccsc1-c1nnc(C2CCN(Cc3ccc(F)cc3)CC2)o1
- Percent Effect (30.3 µM, […]): 56.66%

Compound: CN(C)C(=O)COCc1cncc2c1CCN(C1CCOCC1)C2.O=C(O)C(F)(F)F.O=C(O)C(F)(F)F
- Percent Effect (30.3 µM, […]): -55.36%

Compound: O=C1CC(c2cccc(Cl)c2)c2snc(C(=O)O)c2N1 (centres undefined)
- Percent Effect (30.3 µM, […]): -31.06%

Compound: CN1CCC(Oc2ccc(NC(=O)c3ccccc3Br)cc2)CC1
- Percent Effect (30 µM, 30.03 µM): 65.56%

Compound: Cc1ccccc1C(=O)Nc1ccc(OC2CCN(C)CC2)cc1
- Percent Effect (30 µM, 30.03 µM): -8.393%

Compound: COc1ccccc1C(=O)Nc1ccc(OC2CCN(C)CC2)cc1
- Percent Effect (30 µM, 30.03 µM): -32.85%

Compound: Cl.O=C(NCC1CCCO1)c1cc(-c2ccncc2)c2cnccc2n1 (centres undefined)
- Percent Effect (30.3 µM, […]): -19.01%

Compound: CC1=Nc2c(c(=O)[nH]n2C(C)C)C(c2ccc3ncccc3c2)S1 (centres undefined)
- Percent Effect (30 µM, 30.03 µM): -30.02%

Compound: CC(Cn1cccn1)NCc1nc(-c2cccnc2)no1 (centres undefined)
- Percent Effect (30 µM, 30.03 µM): 5.913%

Compound: CC(Cn1cccn1)NCc1nc(-c2cccc(Cl)c2)no1 (centres undefined)
- Percent Effect (30 µM, 30.03 µM): 53.11%

Compound: CC(Cn1cccn1)NCc1nc(-c2ccc3c(c2)OCO3)no1 (centres undefined)
- Percent Effect (30.3 µM, […]): -4.603%
